Reference: the supplement of paper PMC9942566
± gives the standard deviation of the averaged measurements.

These compounds were tested on Serratia marcescens K904 PosmB-luxCDABE reporter (pMQ747) (assay: PosmB-lux reporter fold induction (RLU/OD600 relative to no-compound control), highest over Biolog concentrations; higher = stronger reporter activation). Details: ΔrcsB mutant CMS5177; 4 h.
Experimental: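 Serratia marcescens K904 (wild type) or its isogenic ΔrcsB mutant, carrying the Rcs-dependent PosmB-luxCDABE reporter plasmid pMQ747, was grown in LB at OD600 0.1 in Biolog Phenotype MicroArray plates PM11-20 for 4 h at 30-32°C. Each compound is present at 3-4 proprietary concentrations (not stated); per the Fig. S1 legend the value given is the highest fold over those wells. Three independent trials.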

SMILES | PosmB-lux reporter fold induction
CC1(C)S[C@@H]2[C@H](NC(=O)[C@H](NC(=O)N3CCNC3=O)c3ccccc3)C(=O)N2[C@H]1C(=O)O [Azlocillin] (Biolog plate: PM13, well positions: B1-4) | 1.27 ± 0.56
CC(C)NCC(O)COc1cccc2ccccc12 (racemic) [D,L-propranolol] (Biolog plate: PM20, well positions: B5-8) | 1.24 ± 0.19
O=C1C=C(O)C(=O)c2ccccc21 [lawsone] (Biolog plate: PM19, well positions: E9-12) | 1.14 ± 0.35
CS(=O)(=O)c1ccc([C@@H](O)[C@@H](CO)NC(=O)C(Cl)Cl)cc1 [thiamphenicol] (Biolog plate: PM18, well positions: A9-12) | 0.916 ± 0.32
CCn1cc(C(=O)O)c(=O)c2ccc(C)nc21 [Nalidixic Acid] (Biolog plate: PM11, well positions: E9-12) | 8.63 ± 3.1
CCOc1ccc2ccccc2c1C(=O)N[C@@H]1C(=O)N2[C@@H]1SC(C)(C)[C@@H]2C(=O)O [Nafcillin] (Biolog plate: PM11, well positions: D9-12) | 1.05 ± 0.14
Cn1cnc([N+](=O)[O-])c1Sc1ncnc2[nH]cnc12 [azathioprine] (Biolog plate: PM18, well positions: B9-12) | 0.729 ± 0.15
CCCCCCCCCCCC[N+](C)(C)CCCS(=O)(=O)[O-] [lauryl sulfobetaine] (Biolog plate: PM19, well positions: G1-4) | 1.4 ± 0.45
C[C@H]1c2cccc(O)c2C(=O)C2=C(O)[C@]3(O)C(=O)C(C(N)=O)=C(O)[C@@H](N(C)C)[C@@H]3[C@@H](O)[C@@H]21 [Doxycycline] (Biolog plate: PM13, well positions: C5-8) | 1.91 ± 0.69
CCCCC(CC)CNC(=N)NC(=N)NCCCCCCNC(=N)NC(=N)NCC(CC)CCCC (stereo not given) [Alexidine] (Biolog plate: PM15, well positions: E1-4) | 1.92 ± 0.13
CO[C@@H]1[C@@H](O[C@@H]2O[C@H](C)[C@@H](O[C@H]3C[C@@](C)(O)[C@@H](OC(=O)CC(C)C)[C@H](C)O3)[C@H](N(C)C)[C@H]2O)[C@@H](CC=O)C[C@@H](C)[C@@H](O)/C=C/C=C/C[C@@H](C)OC(=O)C[C@H]1OC(C)=O [josamycin] (Biolog plate: PM19, well positions: A2-4) | 9.66 ± 6.6
NC[C@@H]1O[C@H](O[C@H]2[C@@H](O)[C@H](O[C@@H]3[C@@H](O)[C@H](N)C[C@H](N)[C@H]3O[C@H]3O[C@H](CO)[C@@H](O)[C@H](O)[C@H]3N)O[C@@H]2CO)[C@H](N)[C@@H](O)[C@@H]1O [Paromomycin] (Biolog plate: PM12, well positions: C1-4) | 1.42 ± 0.79
CO/N=C(\C(=O)N[C@@H]1C(=O)N2C(C(=O)O)=C(COC(C)=O)CS[C@H]12)c1csc(N)n1 [cefotaxime] (Biolog plate: PM16, well positions: A2-4) | 1.11 ± 0.047
CSc1ccc2c(c1)N(CCC1CCCCN1C)c1ccccc1S2 (stereo not given) [thioridazine] (Biolog plate: PM20, well positions: C1-4) | 1.11 ± 0.088
OB(O)O [Boric acid] (Biolog plate: PM14, well positions: C1-4) | 23.8 ± 12
CCN(CC)CC(=O)Nc1c(C)cccc1C [lidocaine] (Biolog plate: PM18, well positions: D9-12) | 0.721 ± 0.15
C[C@@H]1NC(=O)[C@@H](N)CNC(=O)[C@H](C2CCNC(=N)N2)NC(=O)/C(=C/NC(N)=O)NC(=O)[C@H](CNC(=O)CC(N)CCCN)NC1=O.N=C1NCC[C@H]([C@@H]2NC(=O)/C(=C/NC(N)=O)NC(=O)[C@H](CNC(=O)C[C@@H](N)CCCN)NC(=O)[C@H](CO)NC(=O)[C@@H](N)CNC2=O)N1 [Capreomycin] (Biolog plate: PM11, well positions: D1-4) | 1.09 ± 0.081
NO [hydroxylamine] (Biolog plate: PM19, well positions: G9-12) | 1.39 ± 0.47
CCC(C)CCCC(=O)N[C@@H](CCN)C(=O)N[C@H](C(=O)N[C@@H](CCN)C(=O)N[C@H]1CCNC(=O)[C@H]([C@@H](C)O)NC(=O)[C@H](CCN)NC(=O)[C@H](CCN)NC(=O)[C@H](CC(C)C)NC(=O)[C@@H](CC(C)C)NC(=O)[C@H](CCN)NC1=O)[C@@H](C)O (stereo not given in full) [Colistin] (Biolog plate: PM11, well positions: C5-8) | 1.1 ± 0.22
On1ccccc1=S [1-Hydroxy-pyridine-2-thione] (Biolog plate: PM14, well positions: C5-8) | 1.1 ± 0.053

SMILES | PosmB-lux reporter fold induction
CO[C@@]1(NC(=O)Cc2cccs2)C(=O)N2C(C(=O)O)=C(COC(N)=O)CS[C@@H]21 [Cefoxitin] (Biolog plate: PM14, well positions: E1-4) | 1.2 ± 0.19
[Cl-].[Li+] [lithium chloride] (Biolog plate: PM17, well positions: F1-4) | 2.92 ± 1
O=P(O)(O)OP(=O)(O)O [sodium pyrophosphate decahydrate] (Biolog plate: PM18, well positions: A5-8) | 0.615 ± 0.16
CN[C@@H]1[C@@H](O)[C@@H](O[C@@H]2[C@@H](O)[C@H](O[C@H]3OC(CN)=CC[C@H]3N)[C@@H](N)C[C@H]2N)OC[C@]1(C)O [Sisomicin] (Biolog plate: PM12, well positions: D1-4) | 1.29 ± 0.5
CCc1cc(C(N)=S)ccn1 [ethionamide] (Biolog plate: PM17, well positions: B9-12) | 0.857 ± 0.29
N.N.N.N.N.N.[Cl-].[Cl-].[Cl-].[Co+3] [hexammine cobalt (III) chloride] (Biolog plate: PM19, well positions: H1-4) | 1.35 ± 0.2
CN(C)[C@@H]1C(O)=C(C(N)=O)C(=O)[C@@]2(O)C(O)=C3C(=O)c4c(O)cccc4[C@@](C)(O)[C@H]3C[C@@H]12 [Tetracycline] (Biolog plate: PM12, well positions: A5-8) | 1.12 ± 0.097
C[C@H]1O[C@@H](n2cc(F)c(=O)[nH]c2=O)[C@H](O)[C@@H]1O [5-fluoro-5'-deoxyuridine] (Biolog plate: PM18, well positions: H1-4) | 1.75 ± 0.72
O=C(O)c1ccccc1S [Thiosalicylic acid] (Biolog plate: PM17, well positions: A9-12) | 0.982 ± 0.15
CC(C)(C)CC(C)(C)c1ccc(OCCOCC[N+](C)(C)Cc2ccccc2)cc1 [Benzethonium chloride] (Biolog plate: PM12, well positions: E9-12) | 1.69 ± 0.07
[Na+].[O]=[V](=[O])[O-] [Sodium metavanadate] (Biolog plate: PM14, well positions: F9-12) | 1.84 ± 1
O=C([O-])c1ccccc1O.[Na+] [sodium salicylate (NSAID)] (Biolog plate: PM17, well positions: B1-4) | 2.06 ± 0.94
CCCCCCCC[N+](C)(CCCCCCCC)CCCCCCCC [methyltrioctyl-ammonium chloride] (Biolog plate: PM19, well positions: B1-4) | 2.23 ± 1.5
CO[C@@]1(NC(=O)CSCC#N)C(=O)N2C(C(=O)O)=C(CSc3nnnn3C)CS[C@@H]21 [Cefmetazole] (Biolog plate: PM15, well positions: A9-12) | 1.51 ± 0.23
CC1=CC(=O)c2ccccc2C1=O [Menadione] (Biolog plate: PM15, well positions: G9-12) | 0.917 ± 0.14
O=c1[nH]c(=O)n([C@H]2C[C@H](O)[C@@H](CO)O2)cc1C(F)(F)F [trifluorothymidine] (Biolog plate: PM18, well positions: B1-4) | 1.09 ± 0.28
CO[C@H]1/C=C/O[C@@]2(C)Oc3c(C)c(O)c4c(O)c(cc(O)c4c3C2=O)NC(=O)/C(C)=C\C=C\[C@H](C)[C@H](O)[C@@H](C)[C@@H](O)[C@@H](C)[C@H](OC(C)=O)[C@@H]1C [rifamycin SV] (Biolog plate: PM16, well positions: E9-12) | 35.4 ± 1.7
CC1(C)S[C@@H]2[C@H](NC(=O)COc3ccccc3)C(=O)N2[C@H]1C(=O)O.CN(C)[C@@H]1C(O)=C(C(=O)NCN2CCN(CCO)CC2)C(=O)[C@@]2(O)C(O)=C3C(=O)c4c(O)cccc4[C@@](C)(O)[C@H]3C[C@@H]12 [Penimepicycline] (Biolog plate: PM12, well positions: B5-8) | 1.27 ± 0.3
CCC[C@@H]1C[C@@H](C(=O)N[C@@H]([C@H]2O[C@H](SC)[C@H](O)[C@@H](O)[C@H]2O)[C@@H](C)O)N(C)C1 [Lincomycin] (Biolog plate: PM11, well positions: A9-12) | 2.28 ± 0.49
[Cl][Mn][Cl] [Manganese chloride] (Biolog plate: PM13, well positions: G5-8) | 1.41 ± 0.043
